Assay [1] can be described thus: ATG_CRE_CIS: Attagene CIS-FACTORIAL HepG2 Assay for human cAMP Responsive Element (CRE) binding protein 3 (AID 2282926). The conditions noted are these: HepG2 CRE cis-reporter, Attagene multiplexed mRNA; actives raise or lower the signal. Put shortly:
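Human liver HepG2, transient MRTU transfection, 24 h compound exposure. Total RNA → oligo(dT) RT → PCR → 6-FAM primer extension → HpaI cut → CE. Activity called both directions vs DMSO.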

In assay [2] the target is CCAAT/enhancer-binding protein beta (Homo sapiens) (UniProt P17676). Put plainly: ATG_C_EBP_CIS: Attagene CIS-FACTORIAL HepG2 Assay for human CCAAT/Enhancer Binding Protein (C/EBP) beta (AID 2282927). The note with it: HepG2 Attagene cis-factorial transcription factor reporter; actives raise or lower the signal. Put shortly:
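Following a 24 h incubation with test chemical, transfected HepG2 cells yielded RNA whose reporter transcripts were quantified by RT-PCR and fluorescent capillary electrophoresis, with DMSO serving as baseline for bidirectional fitting.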

A short description of assay [3]: ATG_CMV_CIS: Attagene CIS-FACTORIAL HepG2 Assay for human CMV (Internal Marker) (AID 2282928).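 Further: endpoint acts as a background internal control marker rather than a target.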 The note with it: HepG2 CMV promoter reporter, transcription factor profiling; actives raise or lower the signal. Put shortly: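 Endogenous transcription factor activity read in HepG2 via transfected cis-promoter reporter units. After 24 h dosing, reporter mRNA measured by RT-PCR/capillary electrophoresis; gain or loss of signal fit relative to DMSO.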

Assay [4] is described as follows: ATG_DR4_LXR_CIS: Attagene CIS-FACTORIAL HepG2 Assay for human Liver X Receptor (LXR), DR4 submotif (AID 2282929). The note with it: HepG2 Attagene DR4 cis-reporter, mRNA transcription; actives raise or lower the signal. Put shortly:
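HepG2 cells transiently transfected with cis-promoter-driven multiplexed reporter units (DR4 element) were dosed for 24 h. Reporter mRNA was quantified by RT-PCR, fluorescent primer extension, HpaI digestion and capillary electrophoresis; bidirectional fitting versus DMSO baseline.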

Assay [5] deals with Aryl hydrocarbon receptor (Homo sapiens) (UniProt P35869). As to the kind of experiment: ATG_Ahr_CIS: Attagene CIS-FACTORIAL HepG2 Assay for human Aryl Hydrocarbon Receptor (Ahr) (AID 2282930). The conditions noted are these: HepG2 AhR cis-factorial reporter transcription; actives raise or lower the signal. Put shortly:
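Values derive from bidirectional fitting against DMSO negative control. Underlying signal: cis-element reporter mRNA in transiently transfected HepG2, harvested 24 h post-dose and measured by RT-PCR plus capillary electrophoresis.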

The nature of assay [6]: ATG_AP_1_CIS: Attagene CIS-FACTORIAL HepG2 Assay for human Activator Protein 1 (AP-1) (AID 2282931). The conditions noted are these: HepG2 Attagene cis-factorial AP-1 reporter mRNA; actives raise or lower the signal. Put shortly: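 HepG2 cells transiently transfected with cis-element-driven multiplex reporter units; 24 h compound exposure. Reporter mRNA quantified by RT-PCR, FAM-labelled fragments resolved by capillary electrophoresis; bidirectional fit versus DMSO baseline.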

Assay [7] is described as follows: ATG_AP_2_CIS: Attagene CIS-FACTORIAL HepG2 Assay for human Activator Protein 2 (AP-2) (AID 2282932). The conditions noted are these: HepG2 AP-2 cis-reporter, Attagene transcription factor profiling; actives raise or lower the signal. Put shortly:
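HepG2 cells were transiently transfected with multiple cis-promoter reporter transcription units and dosed for 24 h. Reporter mRNA was measured by RT-PCR with capillary electrophoresis fluorescence; bidirectional fits relative to DMSO baseline.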

A short description of assay [8]: ATG_BRE_CIS: Attagene CIS-FACTORIAL HepG2 Assay for human Bone Morphogenetic Protein (BMP) Response Element (BRE) (AID 2282933). The note with it: HepG2 BMP response element reporter, Attagene transcription factor profiling; actives raise or lower the signal. Put shortly: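 After a 24 h chemical treatment, transiently transfected HepG2 cells were lysed for RNA; reporter transcripts were quantified by fluorescent RT-PCR and capillary electrophoresis, normalised to DMSO.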

For assay [9], the target named is Retinoic acid receptor alpha (Homo sapiens) (UniProt P10276). Put plainly: ATG_DR5_RAR_CIS: Attagene CIS-FACTORIAL HepG2 Assay for human Retinoic Acid Receptor Alpha (RARE), DR5 submotif (AID 2282934).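 On AC50: reporter responds to endogenous RAR alpha beta and gamma in HepG2 not RARA alone.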 The note with it: HepG2 Attagene cis-factorial RARE DR5 reporter, mRNA; actives raise or lower the signal. Put shortly: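 Endpoint fitted in both directions relative to DMSO as negative control. It reflects DR5 cis-element reporter mRNA induction in transiently transfected HepG2 cells, measured 24 h after dosing through RT-PCR and fluorescent capillary electrophoresis.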

Assay [10] concerns the target Transcription factor E2F1 (Homo sapiens) (UniProt Q01094). As to the kind of experiment: ATG_E2F_CIS: Attagene CIS-FACTORIAL HepG2 Assay for human E2F Transcription Factor 1 (AID 2282935). The note with it: HepG2 Attagene cis-reporter, E2F reporter RNA transcripts; actives raise or lower the signal. Put shortly: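 HepG2 cells transiently transfected with multiplexed cis-element reporter units, dosed for 24 h. Reporter mRNA measured by RT-PCR, 6-FAM primer-extension labeling, HpaI digestion and capillary electrophoresis; bidirectional fit versus DMSO baseline.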

Active and inactive are the calls of the source. How the source made its calls: active means hit-call score of the fitted dose curve at least 0.9, where 1 is the maximum; inactive means score below 0.9.

A word on the AC50: it is the midpoint of the concentration-response curve, whichever way the signal moves.

Chain of Aryl hydrocarbon receptor (Homo sapiens) (P35869 whole entry, looked up): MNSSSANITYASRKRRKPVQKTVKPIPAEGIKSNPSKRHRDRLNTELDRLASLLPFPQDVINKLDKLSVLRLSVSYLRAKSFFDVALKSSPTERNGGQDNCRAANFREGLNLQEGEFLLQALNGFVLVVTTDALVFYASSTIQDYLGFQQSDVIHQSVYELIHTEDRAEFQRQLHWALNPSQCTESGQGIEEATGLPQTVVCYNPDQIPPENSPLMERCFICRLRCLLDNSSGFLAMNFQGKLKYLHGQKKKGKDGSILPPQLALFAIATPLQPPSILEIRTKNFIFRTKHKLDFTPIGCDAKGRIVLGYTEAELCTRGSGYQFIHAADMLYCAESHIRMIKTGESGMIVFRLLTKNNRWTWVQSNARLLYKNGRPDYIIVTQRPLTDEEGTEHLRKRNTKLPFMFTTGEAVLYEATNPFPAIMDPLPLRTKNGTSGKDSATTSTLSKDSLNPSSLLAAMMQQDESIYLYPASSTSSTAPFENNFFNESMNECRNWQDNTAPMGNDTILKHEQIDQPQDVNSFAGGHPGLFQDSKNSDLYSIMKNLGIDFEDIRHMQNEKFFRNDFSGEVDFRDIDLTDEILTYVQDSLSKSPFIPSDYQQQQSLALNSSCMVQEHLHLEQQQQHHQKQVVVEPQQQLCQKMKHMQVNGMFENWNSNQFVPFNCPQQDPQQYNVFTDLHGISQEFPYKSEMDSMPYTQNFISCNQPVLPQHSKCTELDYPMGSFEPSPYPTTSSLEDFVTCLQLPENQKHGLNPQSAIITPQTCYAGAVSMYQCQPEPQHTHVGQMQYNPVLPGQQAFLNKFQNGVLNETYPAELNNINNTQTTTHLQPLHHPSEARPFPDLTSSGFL
Chain of Transcription factor E2F1 (Homo sapiens) (Q01094 whole entry, looked up): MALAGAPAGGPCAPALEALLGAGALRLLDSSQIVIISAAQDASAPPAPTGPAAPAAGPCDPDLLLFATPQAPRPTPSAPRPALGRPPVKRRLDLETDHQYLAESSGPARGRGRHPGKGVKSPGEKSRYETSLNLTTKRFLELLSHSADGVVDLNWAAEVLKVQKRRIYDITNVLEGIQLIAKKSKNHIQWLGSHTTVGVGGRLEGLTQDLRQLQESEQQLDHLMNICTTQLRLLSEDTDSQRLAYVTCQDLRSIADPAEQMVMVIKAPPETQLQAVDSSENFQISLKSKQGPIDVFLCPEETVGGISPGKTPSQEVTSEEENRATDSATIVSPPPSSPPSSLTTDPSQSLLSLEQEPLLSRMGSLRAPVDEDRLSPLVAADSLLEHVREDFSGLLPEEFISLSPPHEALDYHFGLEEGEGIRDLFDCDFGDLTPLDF
Chain of Retinoic acid receptor alpha (Homo sapiens) (P10276 whole entry, looked up): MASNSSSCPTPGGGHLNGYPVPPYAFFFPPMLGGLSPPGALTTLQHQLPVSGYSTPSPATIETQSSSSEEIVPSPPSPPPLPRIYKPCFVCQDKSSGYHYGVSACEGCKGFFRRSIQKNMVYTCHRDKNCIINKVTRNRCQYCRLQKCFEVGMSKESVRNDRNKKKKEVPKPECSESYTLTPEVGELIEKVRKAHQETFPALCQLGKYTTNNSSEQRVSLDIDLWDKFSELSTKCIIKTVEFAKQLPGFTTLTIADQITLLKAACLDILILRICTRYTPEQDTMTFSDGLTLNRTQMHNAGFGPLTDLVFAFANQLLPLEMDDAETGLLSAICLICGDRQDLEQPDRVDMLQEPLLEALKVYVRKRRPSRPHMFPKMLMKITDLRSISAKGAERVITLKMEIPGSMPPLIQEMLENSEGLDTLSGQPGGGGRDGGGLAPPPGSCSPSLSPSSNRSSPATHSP
Chain of CCAAT/enhancer-binding protein beta (Homo sapiens) (P17676 whole entry, looked up): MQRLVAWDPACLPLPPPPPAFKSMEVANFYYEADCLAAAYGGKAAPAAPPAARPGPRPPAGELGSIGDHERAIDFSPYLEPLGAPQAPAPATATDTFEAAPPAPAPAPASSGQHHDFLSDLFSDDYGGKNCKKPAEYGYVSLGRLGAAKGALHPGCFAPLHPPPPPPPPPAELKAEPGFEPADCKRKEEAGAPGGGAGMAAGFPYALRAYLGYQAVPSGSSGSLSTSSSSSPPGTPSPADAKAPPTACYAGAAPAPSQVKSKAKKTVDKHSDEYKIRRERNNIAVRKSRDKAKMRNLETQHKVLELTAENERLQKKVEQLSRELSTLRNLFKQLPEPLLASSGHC

On to `CCOC(=O)CN`, for which the compound was classed as inactive in assay [1], in assay [2], in assay [3], in assay [4], in assay [5] and in assay [6]. The call in assay [7], in assay [8], in assay [9] and in [10] was inactive.
Turning to `Nc1ccc(N)c2c1C(=O)c1ccccc1C2=O`, the AC50 in assay [1] is 3.11 µM (active); in assay [2] it was 11.3 µM (active); in [5], 1.59 µM (active). The result in assay [3], in assay [4], in [6], in assay [7], in assay [8] and in assay [9] was inactive. Further, the compound was classed as inactive in assay [10].
Turning to `COc1ccc(CCN2CCC(Nc3nc4ccccc4n3Cc3ccc(F)cc3)CC2)cc1`, the result in assay [1], in assay [2], in [3], in assay [4], in assay [5] and in assay [6] was inactive. For the same compound, the compound was called inactive in [7], in assay [8] and in assay [10].
Regarding `CC(CN=Cc1ccccc1O)N=Cc1ccccc1O` (stereo not drawn), the compound was called inactive in [1], in assay [2], in assay [4], in assay [7], in assay [8] and in assay [9]. Further, the compound was classed as inactive in assay [10]. Also, the values for the AC50 in assay [3] and in assay [5] were 100 µM (active) and 68.7 µM (active), respectively.
As to `C=Cc1ccncc1`, the outcome in assay [1], in [4], in [5], in [7], in [8] and in assay [10] was inactive. The values for the half-maximal activity concentration (AC50) in assay [2], in assay [3] and in assay [9] were 26.2 µM (active), 100 µM (active) and 27 µM (active), respectively.
For `CCCCOC(=O)CCCCCCCC(=O)OCCCC`, the outcome in [1], in [2], in [3], in assay [4], in assay [5] and in assay [6] was inactive. Also, the result in [7], in [8] and in [10] was inactive.
As for `CCN(CC)C(=O)N(CC)CC`, the result in [1], in assay [2], in [3], in assay [4], in assay [5] and in [7] was inactive. Besides, the outcome in [8] and in assay [10] was inactive.
`CCCCCCCCN1CCCC1=O`: the AC50 in assay [1] is 151 µM (active). Moreover, the outcome in [2], in [3], in [4], in assay [5], in assay [7] and in assay [8] was inactive. In addition, the call in assay [10] was inactive.
For the compound `C[C@@H]1CCN(C(=O)[C@H](CCCN=C(N)N)NS(=O)(=O)c2cccc3c2NC[C@H](C)C3)[C@@H](C(=O)O)C1`, the compound was called inactive in assay [1], in assay [2], in [3], in [4], in assay [5] and in [7]. For the same compound, the compound was called inactive in assay [8], in [9] and in assay [10].
`O=[N+]([O-])c1cccc(Cl)c1`: the compound was called inactive in assay [1], in assay [2], in [3], in [4], in assay [5] and in [7]. Further, the compound was called inactive in [8] and in [10].
Turning to `CCCCCCC(CO)CCCC` (stereo not drawn), the compound was called inactive in assay [1], in assay [2], in [3], in assay [4], in assay [7] and in assay [8]. Besides, the compound was classed as inactive in assay [9] and in [10]. In [5], the AC50 was 25.6 µM (active).
As to `Clc1cc(Cl)c(-c2c(Cl)c(Cl)cc(Cl)c2Cl)cc1Cl`, the compound was classed as inactive in assay [1], in assay [2], in assay [5], in [7], in assay [8] and in [9]. For the same compound, the compound was classed as inactive in [10]. Further, the concentration at half-maximal activity (AC50) is 30.4 µM (active) in [3] and 21.8 µM (active) in [4].
Consider `COC(C)(C)CCCC(C)CC=O` (stereo not drawn), for which the outcome in assay [1], in [2], in assay [3], in [4], in [5] and in [7] was inactive. Also, the call in assay [8], in [9] and in assay [10] was inactive.
In the case of `CCCC(=O)c1ccccc1`, the compound was called inactive in assay [1], in [2], in assay [3], in assay [4], in [5] and in assay [7]. The compound was called inactive in [8], in assay [9] and in assay [10].
As to `Cc1ccc2c(c1)C(=O)OC2=O`, the outcome in [1], in assay [2], in assay [3], in [4], in [5] and in [7] was inactive. The call in assay [8] and in assay [10] was inactive.
Consider `CCCCC1(COC(=O)CCC(=O)O)C(=O)N(c2ccccc2)N(c2ccccc2)C1=O`, for which the compound was called inactive in [1], in assay [2], in assay [3], in assay [4], in [5] and in assay [7]. In addition, the call in assay [8], in assay [9] and in assay [10] was inactive.
Take `CCCCOCC`: the outcome in assay [1], in assay [2], in [3], in assay [4], in [5] and in assay [7] was inactive. The call in [8], in assay [9] and in assay [10] was inactive.
Take `CCCCCCOC(=O)CCC`: the call in [1], in assay [2], in [3], in assay [4], in assay [5] and in assay [7] was inactive. Further, the result in assay [8], in assay [9] and in assay [10] was inactive.
Take `CC1(C)CCC[C@]2(C)[C@H]3CCO[C@]3(C)CC[C@@H]12`: the call in [1], in [2], in assay [3], in [4], in [5] and in assay [7] was inactive. The compound was classed as inactive in [8], in assay [9] and in assay [10].
Take `CC(Oc1cc(Cl)ccc1Cl)C(=O)O` (stereo not drawn): the call in [1], in assay [2], in [3], in assay [4], in assay [5] and in assay [6] was inactive. The call in [7], in assay [8] and in assay [10] was inactive.
Turning to `Cc1cc(CCC(=O)OCCOCCOCCOC(=O)CCc2cc(C)c(O)c(C(C)(C)C)c2)cc(C(C)(C)C)c1O`, the outcome in assay [1], in [2], in assay [3], in [4], in assay [5] and in assay [7] was inactive. Also, the compound was classed as inactive in assay [8], in [9] and in assay [10].
Regarding `CCCN(CCC)S(=O)(=O)c1ccc(C(=O)O)cc1`, the compound was called inactive in assay [1], in [2], in assay [3], in [4], in assay [5] and in assay [6]. For the same compound, the call in assay [7], in assay [8] and in assay [10] was inactive.
As for `CN1C(=O)c2ccccc2C1=O`, the compound was called inactive in [1], in [2], in [3], in assay [4], in [5] and in assay [7]. Besides, the outcome in assay [8], in [9] and in assay [10] was inactive.
`CC(C)CC(C)CC(O)CC(C)C` (stereo not drawn): the compound was called inactive in assay [1], in assay [2], in [3], in assay [4], in assay [5] and in [7]. The outcome in assay [8], in [9] and in assay [10] was inactive.
Turning to `CCCCCCC(C)Nc1ccc(Nc2ccccc2)cc1` (stereo not drawn), the call in assay [1], in assay [2], in [5], in assay [7], in assay [9] and in assay [10] was inactive. Moreover, the results for the AC50 in assay [3], in assay [4] and in [8] were 21.8 µM (active), 44.4 µM (active) and 50.5 µM (active), respectively.

Source of the values: PubChem BioAssay (EPA / NIEHS).
